# From PubChem BioAssay
# For part of these data: Results with a measured potency or affinity are listed apart. Calls of active or inactive are those of the source.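 The calls were made as follows, unless noted: active = fitted half-maximal concentration within 10 nM to 100 µM, steepness 0.5 to 2, significant signal drop, low assay interference; inactive = the rest.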
# Legend:
# [1] = biological target: Cell division control protein 42 homolog (Homo sapiens) (UniProt P60953); experiment: inhibition of fluorescent GTP binding to constitutively active Cdc42 – biochemical, multiplex bead flow cytometry, Bodipy-FL-GTP, dose response (AID 1333;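 active = fitted half-maximal concentration within the tested dose range, moderate curve steepness, a statistically real signal drop, and little compound fluorescence or tag-binding interference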); details: bead-based flow cytometry; series mostly up to 100 µM
# [2] = biological target: Cell division control protein 42 homolog (Homo sapiens) (UniProt P60953); experiment: inhibition of fluorescent GTP binding to wildtype Cdc42 – biochemical, multiplex bead flow cytometry, Bodipy-FL-GTP, dose response (AID 1334;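 active = fitted half-maximal concentration within the tested range, moderate curve steepness, significant signal drop, and little compound fluorescence or bead-linkage interference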); details: bead-based flow cytometry, Bodipy-FL-GTP binding to GST-Cdc42; at 100 µM (top of the series) unless noted
# [3] = biological target: GTPase HRas (Homo sapiens) (UniProt P01112); experiment: Ras wt fluorescent GTP loading blockade – biochemical, wildtype, multiplex bead flow cytometry, dose response (AID 1335); details: bead-based flow cytometry, Bodipy-GTP binding to GST-Ras; at 100 µM (top of the series) unless noted
# [4] = test system: Ras-related protein Rab-7a (dog), GTP binding; experiment: blockers of fluorescent GTP binding to Rab7 – biochemical, wildtype, multiplex bead flow cytometry, dose response (AID 1336; call rule not given here); details: bead-based flow cytometry; series mostly up to 100 µM
# [5] = biological target: Ras-related C3 botulinum toxin substrate 1 (Homo sapiens) (UniProt P63000); experiment: inhibition of wildtype Rac1 nucleotide loading – biochemical, multiplex bead flow cytometry, dose response (AID 1340;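 active = dose curve with midpoint inside tested range, moderate steepness, plateau gap beyond fit error, low compound glow and bead-link interference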); details: GST-Rac1 beads, Bodipy-FL-GTP binding; at 100 µM (top of the series) unless noted
# [6] = biological target: GTPase HRas (Homo sapiens) (UniProt P01112); experiment: blockade of GTP loading onto mutant Ras – biochemical, activated mutant, multiplex bead flow cytometry, dose response (AID 1341;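 active = dose-response curve with midpoint inside the tested range, moderate steepness, significant amplitude and little compound fluorescence or bead-attachment interference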;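 also: GST-tagged constitutively activated Ras mutant immobilized on beads and multiplexed with other GTPases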); details: bead-based flow cytometry, Bodipy-FL-GTP binding; series mostly up to 100 µM
# Cell division control protein 42 homolog (Homo sapiens), sequence (P60953 whole entry, looked up): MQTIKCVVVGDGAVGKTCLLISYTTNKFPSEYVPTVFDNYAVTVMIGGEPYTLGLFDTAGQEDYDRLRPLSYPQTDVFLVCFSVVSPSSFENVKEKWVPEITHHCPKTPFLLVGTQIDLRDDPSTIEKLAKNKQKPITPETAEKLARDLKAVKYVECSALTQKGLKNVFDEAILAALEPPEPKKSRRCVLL
# GTPase HRas (Homo sapiens), sequence (P01112 whole entry, looked up): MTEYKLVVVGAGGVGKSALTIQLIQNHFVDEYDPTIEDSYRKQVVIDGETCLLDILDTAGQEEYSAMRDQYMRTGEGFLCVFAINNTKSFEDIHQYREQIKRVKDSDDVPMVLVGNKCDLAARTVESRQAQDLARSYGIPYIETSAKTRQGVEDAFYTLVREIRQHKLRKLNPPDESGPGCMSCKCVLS
SMILES,outcome [1],"fluorescence, percent of control (lower = inhibition) [2] [%]","GTP binding, percent of control [3] [%]",outcome [4],"GTP binding signal, raw median fluorescence (lower = inhibition) (MCF (arbitrary fluorescence units)) [5]",outcome [6]
Cc1ccccc1CNCc1ccc(C(=O)O)s1,inactive,61.7,87,inactive,32.5,inactive
Cc1cc2nc(/C(C#N)=C/c3ccncc3)[nH]c2cc1C,inactive,30.6,76.7,inactive,245,inactive
COc1ccc(-c2nn3c(-c4ccco4)nnc3s2)cc1OC,inactive,39.1,132,inactive,143,inactive
Cc1ccccc1-c1nnc(NC(=O)c2ccc(N3C(=O)CCC3=O)cc2)s1,inactive,48.6,65.8,inactive,236,inactive
COc1ccc(/C=C(/C#N)C(=O)Nc2ccc(O)cc2)cc1C(=O)O,inactive,29.4,74.4,inactive,177,inactive
Cc1cc(N=NC(=O)c2ccccc2O)c2ccccc2c1O,inactive,36.1,85.2,inactive,243,inactive
Cc1noc(C)c1COc1cccc(C(=O)NCc2ccccc2Cl)c1,inactive,91.7,163,inactive,186,inactive
CCOC(=O)Cn1nnnc1CN(Cc1cccs1)Cc1cc2cc(C)ccc2[nH]c1=O,inactive,98.4,178,inactive,187,inactive
Cn1cc(C=C2C(=O)CC(C)(C)CC2=O)c2ccccc21,inactive,49.4,66.4,inactive,180,inactive
Cc1ccc(O)c(C(=O)c2cnn(C(=O)Cc3csc(C)n3)c2)c1,inactive,37,86.3,inactive,242,inactive
Cc1cccc(C)c1CCOc1ncccc1C(=O)O,inactive,80.3,251,inactive,70.2,inactive
Cc1ccccc1CSCc1ccc(C(=O)O)o1,inactive,61.3,89.8,inactive,30.2,inactive
Cc1n[nH]c(=S)c2nn(-c3ccccc3)c(C)c12,inactive,47.4,63.6,inactive,188,inactive
N#C/C(=C/c1ccc(N2CCCCCC2)o1)c1ccc(Cl)cc1,inactive,127,205,inactive,210,inactive
CC(C)n1c(O)c(N=Nc2ccc(Cl)nn2)c2ccccc21,inactive,69.1,78.2,inactive,196,inactive
O=C(O)c1c(C(F)(F)F)ccnc1SCc1ccccc1,inactive,62,228,inactive,55.9,inactive
COc1cc2[nH]c(=S)nc(NCc3cccs3)c2cc1OC,inactive,29.5,67.6,inactive,161,inactive
NS(=O)(=O)c1ccc(-c2ccc(/C=C3\C(=O)Nc4cc(Cl)ccc43)o2)cc1,inactive,38,78.4,inactive,152,inactive
CN1CCN(c2ccccc2NC(=O)c2ccc(-c3cccc([N+](=O)[O-])c3)o2)CC1,inactive,40.2,93.9,inactive,308,inactive

SMILES,outcome [1],"fluorescence, percent of control (lower = inhibition) [2] [%]","GTP binding, percent of control [3] [%]",outcome [4],"GTP binding signal, raw median fluorescence (lower = inhibition) (MCF (arbitrary fluorescence units)) [5]",outcome [6]
CC1CN(C(=O)c2cccc(S(=O)(=O)Nc3cc(Cl)ccc3Cl)c2)CC(C)O1 (stereo unspecified),inactive,26.5,65.8,inactive,168,inactive
COc1ccc(C(=O)N/N=c2\oc3ccccc3cc2C(N)=O)cc1,inactive,36.1,82.6,inactive,207,inactive
Cc1ccc(/C=C(\CCC(=O)O)c2nc3ccccc3s2)cc1[N+](=O)[O-],inactive,24.9,70.3,inactive,216,inactive
CCOc1cc(/C=C2/SC(=S)NC2=O)ccc1OC(=O)c1ccco1,inactive,33.4,83.7,inactive,208,inactive
O=C(NC1CCCCC1)c1noc2c1CCCCC2,inactive,34.3,80.9,inactive,252,inactive
COc1ccc(/C=N/NC(=O)CSc2n[nH]c(=O)[nH]c2=O)cc1,inactive,53.1,69.6,inactive,0,inactive
Cc1ccc(-n2nc3c(SCCN4CCOCC4)nnc(C)c3c2C)cc1,inactive,49,64.6,inactive,194,inactive
CCN(CC)c1ccc(/C=C(/C#N)c2nc3ccc(C)cc3[nH]2)c(OC(C)C)c1,inactive,96.1,108,inactive,264,inactive
Cc1no[n+]([O-])c1COc1cccc(/C=C2\N=C(c3ccccc3)OC2=O)c1,inactive,46.6,60.8,inactive,184,inactive
COc1ccccc1CNCc1sc(C(=O)O)cc1C,inactive,61.8,85.7,inactive,35.2,inactive
Cc1csc(NC(=O)c2cc(=O)[nH]c3ccc(S(=O)(=O)N4CCOCC4)cc23)n1,inactive,31.8,74.5,inactive,190,inactive
CCOc1cccc(-c2nn3c(-c4ccco4)nnc3s2)c1,inactive,32.7,71.3,inactive,164,inactive
Cc1cccc(NCc2ccc(O)c3ncccc23)c1C,inactive,39.8,84.4,inactive,259,inactive
O=C(C[n+]1cccc2ccccc21)c1ccc(NC(=O)c2ccccc2)cc1,inactive,75.8,123,inactive,332,inactive
COc1ccc(/C=N/Nc2ncnc3sc4c(c23)CCCC4)cc1O,inactive,30.6,42.8,inactive,112,inactive
O=C(O)C1C(C(=O)Nc2ccc(Cl)cc2)C2C=CC1C21CC1 (stereo unspecified),inactive,86.8,149,inactive,173,inactive
O=c1[nH]cnc2c1C(c1ccccc1[N+](=O)[O-])c1c(nc[nH]c1=O)O2,inactive,38.6,50,inactive,113,inactive
Cc1ccc(OCCn2cnc3cc([N+](=O)[O-])ccc3c2=O)cc1,inactive,38.1,85.1,inactive,190,inactive
COc1cc(NC(=O)c2cccs2)c(OC)cc1NC(=O)CCC(=O)Nc1ccc2ncccc2c1,inactive,30.9,69.1,inactive,196,inactive

SMILES,outcome [1],"fluorescence, percent of control (lower = inhibition) [2] [%]","GTP binding, percent of control [3] [%]",outcome [4],"GTP binding signal, raw median fluorescence (lower = inhibition) (MCF (arbitrary fluorescence units)) [5]",outcome [6]
COc1ccc(OC)c(C(C(=O)NCc2ccco2)N(C(=O)Cn2nnc3ccccc32)C2CC2)c1 (stereo unspecified),inactive,47.2,58,inactive,0,inactive
COc1cc(-c2cc(=O)c3c(O)cc(O)cc3o2)ccc1O,inactive,36,84.7,inactive,189,inactive
CCOC(=O)c1c(-c2ccc(C)cc2)csc1NC(=O)/C(C#N)=C/c1ccc(O)c(OC)c1,inactive,87.8,99.4,inactive,226,inactive
O=C(CSc1ncccc1C(=O)O)c1ccc2ccccc2c1,inactive,48.7,66.6,inactive,0,inactive
O=C(Nc1cccc(Cl)c1)Nc1ccnc(-c2cccnc2)n1,inactive,33.8,72.8,inactive,155,inactive
COc1ccc(CCNc2nc(=S)[nH]c3cc(OC)c(OC)cc23)cc1OC,inactive,25.9,57.9,inactive,111,inactive
CC(C)N(C)NC(=S)Nc1ccccc1,inactive,53.9,64.3,inactive,210,inactive
O=S(=O)(Nc1cccc(-c2cn3cccnc3n2)c1)c1ccccc1,inactive,34.9,48.7,inactive,114,inactive
Cc1cc(C(=O)NNC(=S)NC(C)c2ccccc2)c2ccccc2n1 (stereo unspecified),inactive,95.6,177,inactive,197,inactive
COc1ccc(CC2(CO)CCN(S(=O)(=O)c3sccc3C)CC2)cc1,inactive,35.4,82.2,inactive,273,inactive
COc1ccccc1OCc1ccoc1C(=O)O,inactive,62.9,87,inactive,35.8,inactive
Cc1cc(C)c2sc(N(CCN(C)C)C(=O)c3cc(Cl)sc3Cl)nc2c1,inactive,33.6,78.8,inactive,283,inactive
CNc1ncc(C(=O)c2ccc(Br)cc2)s1,inactive,37.3,85.2,inactive,277,inactive
COc1ccc(OC)c(CNCc2sc(C(=O)O)cc2C)c1,inactive,59.9,81.9,inactive,32.8,inactive
CCN1C(=O)/C(=C/C=C2/Sc3ccc4ccccc4c3N2CCO)SC1=S,inactive,27.6,59.2,inactive,179,inactive
O=C(O)COc1ccccc1/C=N/NC(=O)c1cc(-c2ccc(F)cc2)nc2ccccc12,inactive,30.7,80.5,inactive,177,inactive
COc1c(C)cc(Br)cc1C(=O)O,inactive,46.9,97,inactive,59.3,inactive
CCOC(=O)c1cc(C(=O)OCC)c(=O)[nH]c1N1CCCC1,inactive,31.6,72.4,inactive,262,inactive
